According to PubChem BioAssay (Tox21):
Results filed as inconclusive are left out. Active and inactive are the calls of the source. Unless noted, calls come from the whole dose curve; as a rule, active = well fitted curve in the direction sought with a large enough effect in the repeat runs; inconclusive = weak or mixed curves; inactive = no such curve, though single readings can be large; an effect the other way counts as inactive or inconclusive.

Legend:
[1] = qHTS assay to identify aromatase inhibitors - cell viability counter screen (AID 743084);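 note: cells stimulated with testosterone during compound exposure; nearly all actives have a fitted effect of over 55% in size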
[2] = molecular target: Aryl hydrocarbon receptor (Homo sapiens) (UniProt P35869); assay: qHTS assay to identify small molecule that activate the aryl hydrocarbon receptor (AhR) signaling pathway (AID 743085); note: nearly all actives have a fitted effect of over 15% in size; note: potency is the fitted concentration of half-maximal effect;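 for activation: HG2L7.5c1 human HepG2 liver cells with stably integrated DRE-driven firefly reporter; series mostly up to about 70 µM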
Chain of Aryl hydrocarbon receptor (Homo sapiens) (P35869 whole entry, looked up): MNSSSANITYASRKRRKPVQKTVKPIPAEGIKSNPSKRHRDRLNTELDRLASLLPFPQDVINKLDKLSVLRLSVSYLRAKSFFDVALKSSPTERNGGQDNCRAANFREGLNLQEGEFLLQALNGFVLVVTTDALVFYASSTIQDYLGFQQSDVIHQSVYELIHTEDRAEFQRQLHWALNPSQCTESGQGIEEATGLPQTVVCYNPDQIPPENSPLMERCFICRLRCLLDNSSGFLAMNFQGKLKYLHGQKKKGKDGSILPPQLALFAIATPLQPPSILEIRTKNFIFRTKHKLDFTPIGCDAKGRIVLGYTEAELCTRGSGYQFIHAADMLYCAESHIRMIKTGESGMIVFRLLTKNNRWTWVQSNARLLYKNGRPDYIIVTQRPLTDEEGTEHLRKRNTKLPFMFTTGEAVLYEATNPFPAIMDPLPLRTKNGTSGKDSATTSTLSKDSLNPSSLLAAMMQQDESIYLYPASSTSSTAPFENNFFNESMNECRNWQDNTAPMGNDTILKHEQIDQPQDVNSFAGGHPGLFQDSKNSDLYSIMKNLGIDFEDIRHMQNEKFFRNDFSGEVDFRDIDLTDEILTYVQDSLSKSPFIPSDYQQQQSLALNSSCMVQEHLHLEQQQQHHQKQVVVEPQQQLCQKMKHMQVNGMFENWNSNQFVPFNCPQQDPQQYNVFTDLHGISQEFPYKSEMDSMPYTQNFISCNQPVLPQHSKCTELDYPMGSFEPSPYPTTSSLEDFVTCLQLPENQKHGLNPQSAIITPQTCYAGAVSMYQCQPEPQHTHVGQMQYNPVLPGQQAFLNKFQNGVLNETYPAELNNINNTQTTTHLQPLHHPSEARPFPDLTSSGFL
In short: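 Reporter assay in engineered HepG2 line HG2L7.5c1, whose plasmid carries twenty dioxin responsive elements upstream of firefly luciferase. Treatment lasted 24 h at 37C; ONE-Glo luminescence gauged induction.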

[3] = qHTS assay to identify small molecule that activate the aryl hydrocarbon receptor (AhR) signaling pathway - cell viability counter screen (AID 743086);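 note: HepG2 liver cells carrying the AhR DRE luciferase reporter; series mostly up to about 70 µM; nearly all actives have a fitted effect of over 45% in size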
In short: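 HepG2-AhR-luc (HG2L7.5c1) cells, 4000/well, were preincubated 5 h at 37C, exposed to compound in qHTS format for 24 hr at 37C, then given CellTiter-Fluor for 30 min; viability was read as fluorescence in the reporter wells.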

[4] = molecular target: Peroxisome proliferator-activated receptor gamma (Homo sapiens) (UniProt P37231); assay: qHTS assay to identify small molecule agonists of the peroxisome proliferator-activated receptor gamma (PPARg) signaling pathway (AID 743094; active = well fitted activation curve with a large enough effect in the signal ratio in the repeat runs, not every such curve was filed as active; the % refers to the signal ratio)
Chain of Peroxisome proliferator-activated receptor gamma (Homo sapiens) (P37231 whole entry, looked up): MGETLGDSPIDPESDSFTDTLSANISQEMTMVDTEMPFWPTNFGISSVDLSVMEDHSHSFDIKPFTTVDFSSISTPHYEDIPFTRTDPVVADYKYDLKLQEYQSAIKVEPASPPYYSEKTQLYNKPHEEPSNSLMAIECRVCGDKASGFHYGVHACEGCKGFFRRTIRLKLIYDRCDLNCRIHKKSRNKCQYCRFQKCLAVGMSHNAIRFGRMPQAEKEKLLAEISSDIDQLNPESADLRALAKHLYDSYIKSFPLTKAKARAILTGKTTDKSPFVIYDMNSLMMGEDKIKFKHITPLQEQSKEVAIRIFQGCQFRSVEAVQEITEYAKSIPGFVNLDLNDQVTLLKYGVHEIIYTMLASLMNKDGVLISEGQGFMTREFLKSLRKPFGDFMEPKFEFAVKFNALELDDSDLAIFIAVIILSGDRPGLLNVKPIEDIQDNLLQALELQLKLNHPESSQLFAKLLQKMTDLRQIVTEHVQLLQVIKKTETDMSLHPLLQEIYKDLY
In short: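 Quantitative HTS agonist mode: stable HEK293H line with UAS-beta-lactamase reporter under PPARg control, 17 h compound exposure at 37C, fluorescence after 1 h FRET substrate loading at room temperature.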

[5] = molecular target: Peroxisome proliferator-activated receptor gamma (Homo sapiens) (UniProt P37231); assay: qHTS assay to identify small molecule antagonists of the peroxisome proliferator-activated receptor gamma (PPARg) signaling pathway (AID 743191; calls by dose curve; note: series mostly up to about 63 µM; nearly all actives have a fitted effect of over 30% in size)
In short: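 GeneBLAzer PPARg UAS-bla HEK293H cells carrying a UAS-driven beta-lactamase reporter were plated at 3000 cells/well, preincubated 5 h at 37C, then given compound for 17 h at 37C; LiveBLAzer B/G FRET substrate was read after 1 h at room temperature.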

[6] = qHTS assay to identify small molecule antagonists of the peroxisome proliferator-activated receptor gamma (PPARg) signaling pathway - cell viability counter screen (AID 743194); note: nearly all actives have a fitted effect of over 55% in size
In short: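 PPARg-UAS-bla HEK293H cells were plated, rested 5 h at 37 C, then treated with compounds plus rosiglitazone (50 nM final) for 17 h at 37 C; viability was then read by CellTiter-Glo luminescence after 30 min at room temperature.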

[7] = qHTS assay for small molecule agonists of the antioxidant response element (ARE) signaling pathway (AID 743202; active = well fitted activation curve with a large enough effect in the signal ratio in the repeat runs, not every such curve was filed as active; the % refers to the signal ratio; note: potency is the fitted concentration of half-maximal effect)
In short: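 Read-out: LiveBLAzer B/G FRET substrate fluorescence after 2 h at room temperature, following 16 h compound treatment at 37 C of HepG2 cells carrying an ARE-driven beta-lactamase reporter.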

[8] = qHTS assay for small molecule agonists of the antioxidant response element (ARE) signaling pathway - cell viability counter screen (AID 743203; calls by dose curve; note: nearly all actives have a fitted effect of over 55% in size)
In short: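 Seeded at 2,000 cells/well, ARE-bla HepG2 cells were incubated 5 hrs before compound addition. After 16 hrs of treatment at 37C with 5% CO2, CellTiter-Glo reagent was added and luminescence read 30 min later.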

[9] = qHTS assay for small molecule activators of the heat shock response signaling pathway - cell viability counter screen (AID 743209); note: nearly all actives have a fitted effect of over 50% in size
In short: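 First, HSE-bla HeLa cells were seeded at 1500 cells/well and kept overnight at 37 C. Next, compounds were pinned in and incubated 5 h. After the FRET substrate step, CellTiter-Glo was added and luminescence read 30 min later.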

[10] = qHTS assay for small molecule activators of the heat shock response signaling pathway (AID 743210; active = well fitted activation curve with a large enough effect in the signal ratio in the repeat runs, with a control signal flat, not every such curve was filed as active; the % refers to the signal ratio; note: series mostly up to about 63 µM)
In short: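 HSE-bla HeLa cells (beta-lactamase reporter under heat shock response elements) were exposed to compounds for 5 h at 37 C, then loaded with LiveBLAzer B/G FRET substrate for 2.5 h at room temperature before fluorescence reading.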

[11] = qHTS assay to identify small molecule agonists of the peroxisome proliferator-activated receptor delta (PPARd) signaling pathway - cell viability counter screen (AID 743211); note: nearly all actives have a fitted effect of over 55% in size
In short: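 Multiplexed format: after the 2 h room-temperature LiveBLAzer B/G FRET step, CellTiter-Glo was added to the same wells. Luminescence after 30 min gave cell viability; compound exposure was 17 h at 37C.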

[12] = molecular target: Peroxisome proliferator-activated receptor delta (Homo sapiens) (UniProt Q03181); assay: qHTS assay to identify small molecule agonists of the peroxisome proliferator-activated receptor delta (PPARd) signaling pathway (AID 743212; calls by dose curve)
Chain of Peroxisome proliferator-activated receptor delta (Homo sapiens) (Q03181 whole entry, looked up): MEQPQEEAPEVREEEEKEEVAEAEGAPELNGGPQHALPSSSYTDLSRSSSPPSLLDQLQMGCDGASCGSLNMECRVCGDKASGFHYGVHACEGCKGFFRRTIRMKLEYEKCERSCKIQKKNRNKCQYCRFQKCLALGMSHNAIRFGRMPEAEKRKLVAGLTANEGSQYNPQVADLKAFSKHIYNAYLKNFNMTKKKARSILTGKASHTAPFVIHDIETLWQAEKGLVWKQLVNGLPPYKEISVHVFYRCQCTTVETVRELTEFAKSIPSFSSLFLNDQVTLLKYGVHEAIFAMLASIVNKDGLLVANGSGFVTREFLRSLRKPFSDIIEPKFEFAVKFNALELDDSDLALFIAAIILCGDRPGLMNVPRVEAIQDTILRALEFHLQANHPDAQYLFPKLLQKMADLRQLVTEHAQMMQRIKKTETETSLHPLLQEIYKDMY
In short: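 GeneBLAzer PPARd UAS-bla HEK293H cells (beta-lactamase reporter under UAS control), plated and rested 5 h at 37 C, then exposed to compounds in DMSO at 37 C; LiveBLAzer B/G FRET substrate added, 2 h room temperature, fluorescence read.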

[13] = molecular target: Peroxisome proliferator-activated receptor delta (Homo sapiens) (UniProt Q03181); assay: qHTS assay to identify small molecule antagonists of the peroxisome proliferator-activated receptor delta (PPARd) signaling pathway (AID 743215; active = well fitted inhibition curve with a large enough effect in the signal ratio in the repeat runs, not every such curve was filed as active; the % refers to the signal ratio;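 note: cells stimulated with agonist L165041 at 300 nM final during compound exposure; series mostly up to about 62 µM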)
In short: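 Inhibition of L165041-driven (300 nM final) PPARd signaling is scored in HEK293H UAS-bla cells. Exposure lasts 17 h at 37 C; beta-lactamase activity is then read by FRET substrate fluorescence after 2 h at room temperature.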

[14] = qHTS assay to identify small molecule agonists of the farnesoid-X-receptor (FXR) signaling pathway - cell viability counter screen (AID 743218); note: nearly all actives have a fitted effect of over 45% in size
In short: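 Cytotoxicity counter-screen run in parallel, same wells: FXR-UAS-bla HEK 293T cells dosed 16 h at 37 C, viability read by CellTiter-Glo luminescence after 30 min at room temperature.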

[15] = qHTS assay to identify small molecule antagonists of the farnesoid-X-receptor (FXR) signaling pathway - cell viability counter screen (AID 743221; active = well fitted cell-killing curve with a large enough effect in the repeat runs, not every such curve was filed as active; note: nearly all actives have a fitted effect of over 50% in size)
In short: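 CellTiter-Glo, 30 min RT, luminescence; same wells as the LiveBLAzer FRET read. Cells: FXR-UAS-bla HEK 293T. Treatment: compound with chenodeoxycholic acid 50 uM final, 16 h at 37 C.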

[16] = molecular target: Vitamin D3 receptor (Homo sapiens) (UniProt P11473); assay: qHTS assay to identify small molecule agonists of the vitamin D receptor (VDR) signaling pathway (AID 743222; calls by dose curve)
Chain of Vitamin D3 receptor (Homo sapiens) (P11473 whole entry, looked up): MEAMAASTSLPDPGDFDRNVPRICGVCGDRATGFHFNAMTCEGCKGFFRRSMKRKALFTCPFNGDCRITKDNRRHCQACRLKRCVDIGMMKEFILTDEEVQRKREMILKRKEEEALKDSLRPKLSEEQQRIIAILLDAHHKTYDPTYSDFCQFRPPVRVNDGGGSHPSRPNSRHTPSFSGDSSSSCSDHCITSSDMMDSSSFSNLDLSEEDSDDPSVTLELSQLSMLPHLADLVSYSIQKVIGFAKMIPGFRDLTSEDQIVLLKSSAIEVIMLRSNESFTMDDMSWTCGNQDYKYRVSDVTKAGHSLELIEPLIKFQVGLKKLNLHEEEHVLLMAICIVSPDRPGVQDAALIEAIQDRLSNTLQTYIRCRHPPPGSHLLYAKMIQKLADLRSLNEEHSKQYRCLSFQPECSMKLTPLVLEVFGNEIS
In short: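 Quantitative HTS agonist-mode screen: compounds in DMSO were pin-transferred onto VDR-bla cells and incubated 16 h at 37C, 5% CO2. Reporter activity was detected with LiveBLAzer B/G FRET substrate after 2 h at room temperature.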

[17] = molecular target: Vitamin D3 receptor (Homo sapiens) (UniProt P11473); assay: qHTS assay to identify small molecule antagonists of the vitamin D receptor (VDR) signaling pathway (AID 743223; active = well fitted inhibition curve with a large enough effect in the signal ratio in the repeat runs, not every such curve was filed as active; the % refers to the signal ratio)
In short: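 After VDR-bla cells are plated and left 4 h at 37C, DMSO-dissolved compounds and 3 nM (final) calcitriol agonist are added. Incubation continues 16 h at 37C; FRET beta-lactamase substrate then develops 2 h at room temperature.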

[18] = qHTS assay to identify small molecule antagonists of the peroxisome proliferator-activated receptor delta (PPARd) signaling pathway - cell viability counter screen (AID 743213); note: nearly all actives have a fitted effect of over 50% in size
In short: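 Luminescence from CellTiter-Glo, added after the bla read and incubated 30 min at room temperature, gives viability of HEK293H PPARd-bla cells exposed to compounds for 17 h at 37 C with 300 nM L165041.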

[19] = molecular target: Bile acid receptor (Homo sapiens) (UniProt Q96RI1); assay: qHTS assay to identify small molecule antagonists of the farnesoid-X-receptor (FXR) signaling pathway (AID 743217; active = well fitted inhibition curve with a large enough effect in the signal ratio in the repeat runs, not every such curve was filed as active; the % refers to the signal ratio)
Chain of Bile acid receptor (Homo sapiens) (Q96RI1 whole entry, looked up): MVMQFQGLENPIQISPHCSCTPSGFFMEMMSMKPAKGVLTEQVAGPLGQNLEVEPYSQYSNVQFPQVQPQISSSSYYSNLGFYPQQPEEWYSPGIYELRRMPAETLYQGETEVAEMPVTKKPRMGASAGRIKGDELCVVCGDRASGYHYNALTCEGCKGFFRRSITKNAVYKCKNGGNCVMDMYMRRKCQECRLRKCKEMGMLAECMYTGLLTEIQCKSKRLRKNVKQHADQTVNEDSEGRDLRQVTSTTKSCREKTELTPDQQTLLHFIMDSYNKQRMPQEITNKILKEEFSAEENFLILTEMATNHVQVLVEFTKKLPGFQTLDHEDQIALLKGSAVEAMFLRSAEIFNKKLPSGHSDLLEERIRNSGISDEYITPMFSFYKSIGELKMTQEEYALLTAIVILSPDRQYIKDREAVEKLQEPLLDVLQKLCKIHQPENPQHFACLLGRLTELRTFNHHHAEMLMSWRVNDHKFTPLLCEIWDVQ
In short: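 Antagonist mode against 50 uM (final) chenodeoxycholic acid stimulation in FXR-bla HEK 293T cells, 16 h at 37 °C. Inhibition detected as reduced beta-lactamase activity via LiveBLAzer B/G FRET fluorescence after 2 h at room temperature.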

[20] = molecular target: Bile acid receptor (Homo sapiens) (UniProt Q96RI1); assay: qHTS assay to identify small molecule agonists of the farnesoid-X-receptor (FXR) signaling pathway (AID 743220; active = well fitted activation curve with a large enough effect in the signal ratio in the repeat runs, not every such curve was filed as active; the % refers to the signal ratio)
In short: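 Beta-lactamase reporter under UAS control in GeneBLAzer FXR HEK 293T cells (5000/well) measured with LiveBLAzer FRET substrate after 2 h at room temperature. Compound exposure lasted 16 h at 37C.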
% is set by controls: 0 for no effect and ±100 for the full control effect.

C[C@H]1C[C@H]2[C@@H]3CCC4=CC(=O)C=C[C@]4(C)[C@@]3(Cl)[C@@H](O)C[C@]2(C)[C@@]1(O)C(=O)CO
inactive: Potency [1] | Potency [2] | Potency [3] | Potency [4] | Potency [5] | Potency [6] | Potency [7] | Potency [8] | Potency [9] | Potency [10] | Potency [11] | Potency [12] | Potency [13] | Potency [14] | Potency [15] | Potency [16] | outcome [17]

O=C(OCCc1ccccc1)c1ccccc1
inactive: Potency [1] | Potency [2] | Potency [3] | Potency [4] | Potency [5] | Potency [6] | Potency [7] | Potency [8] | Potency [9] | Potency [10] | Potency [11] | Potency [12] | Potency [18] | Potency [13] | Potency [14] | Potency [15] | Potency [16] | outcome [17]

CCCCCCCCCCO[C@@H]1O[C@H](CO)[C@@H](O)[C@H](O)[C@H]1O
inactive: Potency [1] | Potency [2] | Potency [3] | Potency [4] | Potency [5] | Potency [6] | Potency [8] | Potency [9] | Potency [10] | Potency [11] | Potency [12] | Potency [13] | Potency [14] | Potency [15] | Potency [16] | outcome [17]

CC(COCCO)OCCO (stereo not drawn)
inactive: Potency [1] | Potency [2] | Potency [3] | Potency [4] | Potency [5] | Potency [6] | Potency [8] | Potency [9] | Potency [10] | Potency [11] | Potency [18] | Potency [19] | Potency [14] | Potency [20] | Potency [15] | Potency [16]

C/C(=C(\CCOP(=O)(O)O)SC(=O)c1ccccc1)N(C=O)Cc1cnc(C)nc1N
inactive: Potency [1] | Potency [2] | Potency [3] | Potency [4] | ratio activity, negative = inhibition [5] 3.86% [at 5.95 µM] | activity change, negative = cytotoxicity [6] 4.9% [at 5.95 µM] | viability change, negative = cytotoxic [8] 8.52% [at 8.36 µM] | activity change, negative = cytotoxicity [9] -16.4% [at 5.95 µM] | activation [10] 1.29% [at 5.95 µM] | activation [12] -1.46% [at 5.95 µM] | viability change, negative = cytotoxic [18] 1.06% [at 6.26 µM] | ratio activity, negative = inhibition [13] 6.78% [at 6.26 µM] | viability change, negative = cytotoxic [14] 3.54% [at 5.95 µM] | activity change, negative = cytotoxicity [15] 0.132% [at 5.95 µM] | activation [16] -0.529% [at 6.01 µM]

OC[C@H]1O[C@@H](OCCc2ccc(O)cc2)[C@H](O)[C@@H](O)[C@@H]1O
inactive: Potency [1] | Potency [2] | Potency [3] | Potency [4] | Potency [5] | Potency [6] | Potency [8] | Potency [9] | Potency [10] | Potency [11] | Potency [12] | Potency [18] | Potency [13] | Potency [19] | Potency [14] | Potency [20] | Potency [15] | Potency [16]

C#CCN(C)CCCOc1ccc(Cl)cc1Cl
active: Potency [2] 23.7 µM | Potency [7] 15 µM
inactive: Potency [1] | Potency [3] | Potency [4] | Potency [5] | Potency [6] | Potency [8] | Potency [9] | Potency [10] | Potency [11] | Potency [12] | Potency [18] | Potency [19] | Potency [14] | Potency [20] | Potency [15] | Potency [16] | outcome [17]

CN(C)CCN(Cc1ccccc1)c1ccccn1
inactive: Potency [1] | Potency [2] | Potency [3] | Potency [4] | Potency [5] | Potency [6] | Potency [7] | Potency [8] | Potency [9] | Potency [10] | Potency [12] | Potency [18] | Potency [13] | Potency [16] | outcome [17]

CCOC(=O)Cc1cccc2ccccc12
inactive: Potency [1] | Potency [2] | Potency [3] | Potency [4] | Potency [5] | Potency [6] | Potency [7] | Potency [8] | Potency [9] | Potency [11] | Potency [18] | Potency [14] | Potency [15] | Potency [16] | outcome [17]

CCCCC(CC)COC(=O)CCCCCCCCC(=O)OCC(CC)CCCC (stereo not drawn)
inactive: Potency [1] | Potency [2] | Potency [3] | Potency [4] | Potency [5] | Potency [6] | Potency [7] | Potency [8] | Potency [9] | Potency [10] | Potency [11] | Potency [12] | Potency [18] | Potency [13] | Potency [19] | Potency [14] | Potency [20] | Potency [15] | Potency [16] | outcome [17]

COc1cc(Cl)c(OC)cc1N
inactive: Potency [1] | Potency [3] | Potency [4] | Potency [5] | Potency [6] | Potency [8] | Potency [9] | Potency [10] | Potency [11] | Potency [12] | Potency [18] | Potency [13] | Potency [19] | Potency [14] | Potency [20] | Potency [15] | Potency [16] | outcome [17]
active: Potency [2] 30.6 µM

CC(C)(COC(=O)c1ccccc1)COC(=O)c1ccccc1
inactive: Potency [1] | Potency [2] | Potency [3] | Potency [4] | Potency [5] | Potency [6] | Potency [7] | Potency [8] | Potency [9] | Potency [10] | Potency [11] | Potency [12] | Potency [18] | Potency [13] | Potency [14] | Potency [15] | Potency [16]

O=C1C(O)=C(O)C(=O)C(O)=C1O
inactive: Potency [1] | Potency [2] | Potency [3] | Potency [4] | Potency [5] | Potency [6] | Potency [7] | Potency [8] | Potency [9] | Potency [10] | Potency [12] | Potency [18] | Potency [13] | Potency [19] | Potency [14] | Potency [20] | Potency [16] | outcome [17]

CC(=O)NO
inactive: Potency [1] | Potency [2] | Potency [3] | Potency [4] | Potency [5] | Potency [6] | Potency [7] | Potency [8] | Potency [9] | Potency [10] | Potency [11] | Potency [18] | Potency [14] | Potency [15] | Potency [16]

CC(=O)c1cccc([N+](=O)[O-])c1
inactive: Potency [1] | Potency [2] | Potency [3] | Potency [4] | Potency [5] | Potency [6] | Potency [7] | Potency [8] | Potency [9] | Potency [10] | Potency [11] | Potency [12] | Potency [18] | Potency [13] | Potency [19] | Potency [14] | Potency [20] | Potency [15] | Potency [16] | outcome [17]
